# Laboratory results: PubChem BioAssay AID624002 (National Center for Advancing Translational Sciences (NCATS), 2012)
# The list shows a part of the results. Results filed as inconclusive are left out. Active and inactive are the calls of the source. Calls come from the whole dose curve; as a rule, active = well fitted inhibition curve with a large enough effect; inconclusive = small, poorly fitted or top-dose-only effect; inactive = no such curve, though single readings can be large or run the other way.
# Biological target: Isocitrate dehydrogenase [NADP] cytoplasmic (Homo sapiens) (UniProt O75874)
# Sequence (O75874 whole entry R132H, change not shown): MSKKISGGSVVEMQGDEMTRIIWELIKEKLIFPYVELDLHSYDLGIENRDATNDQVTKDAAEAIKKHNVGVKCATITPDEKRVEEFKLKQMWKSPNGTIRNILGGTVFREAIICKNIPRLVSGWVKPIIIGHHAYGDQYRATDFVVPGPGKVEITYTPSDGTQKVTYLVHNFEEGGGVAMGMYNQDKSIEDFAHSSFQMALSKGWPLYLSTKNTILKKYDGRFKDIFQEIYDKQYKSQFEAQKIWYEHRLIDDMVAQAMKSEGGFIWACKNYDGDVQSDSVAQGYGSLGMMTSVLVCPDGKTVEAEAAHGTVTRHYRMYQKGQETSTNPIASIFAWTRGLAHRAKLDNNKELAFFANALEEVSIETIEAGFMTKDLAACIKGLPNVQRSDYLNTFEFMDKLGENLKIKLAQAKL
# Test: qHTS for Inhibitors of mutant isocitrate dehydrogenase 1 (IDH1): Confirmation of Cherrypicks; note: nearly all actives have a fitted effect of over 50% in size
# Conditions: IDH1 R132H enzyme, NADPH diaphorase/resazurin fluorescence
# Excerpt: Malignant glioblastomas (WHO grade IV), including primary and secondary glioblastomas, are among the most lethal with a median survival of one year, and unfortunately they are also the most prevalent type of brain tumors. By and large the standard of care of gliomas remains the use of the oral alkylating agent temozolomide and radiotherapy following surgical tumor resection. There is an urgent unmet medical need for novel therapeutics for gliomas. IDH mutations occur in up to 70% of grade II-IV secondary glioblastomas, and IDH1 R132H is the most prevalent mutation. […] Wild-type IDH1 catalyzes the conversion of isocitrate to -ketoglutarate with the concomitant reduction of NADP+ to NADPH. […] Inhibition of the IDH1 R132H enzymatic reaction leads to an increase in the amount of NADPH relative to a DMSO control and a concomitant increase in the fluorescence of the diaphorase/resazurin enzyme product resorufin at 590 nm. […]
# Enzyme buffer was dispensed into black, solid 1536-well plates at 3 microL/well in 20 mM Tris buffer, pH 7.5, containing final concentrations of 10 mM MgCl2, 20 mM NaCl, 0.001% Tween20, 0.05% BSA, 2 mM beta-ME and 5.2 nM IDH1 R132H. […] The inherent compound fluorescence was measured at this point at 590 nm on a ViewLux plate reader (Ex 525, Em 598, bodipy filter). […] The %Activity was determined from the corrected fluorescence values. […]
# Potency is the fitted concentration of half-maximal effect.
smiles,measurement,value
CC(C)(C)c1ccc(S(=O)(=O)Nc2ccc(O)c(Sc3nc4ccccc4s3)c2)cc1,Potency,15.8 µM (active)
